Reference: PMC10668032, “Altered binding affinity of SIX1-Q177R correlates with enhanced WNT5A and WNT pathway effector expression in Wilms tumor”
Whole data set: some 33,000 sequences, median “e-score” near -0.05, cut for the highest 2% near 0.38. What follows is part of a selection rich in the highest values, with near analogues and random picks from the rest.

Target: T1, SIX1-Q177R homeodomain (human, UniProt Q15475 108-198, Q177R)
T1 sequence: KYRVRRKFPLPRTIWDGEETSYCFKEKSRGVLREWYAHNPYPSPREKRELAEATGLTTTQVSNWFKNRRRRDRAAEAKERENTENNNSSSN
Assay: universal protein binding microarray; Universal all-10-mer PBM (8x60K, AMADID 030236), 300 nM GST-tagged protein, Alexa Fluor 488 anti-GST; buffer, salt, pH and temperature not stated (as in Berger); high values mean tight binding
Conditions: protein: ivt; tags: N-terminal GST; dsDNA, one strand shown
In short: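 After in vitro transcription/translation, GST-tagged homeodomains were quantified against a recombinant GST standard curve by anti-GST western blot. They were then placed in duplicate at 300 nM final concentration on universal 'all 10-mer' protein binding microarrays of 8×60K format.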

| Sequence | binding signal |
| --- | --- |
| ACCCATCG | 0.179 ± 0.0324 E-score |
| AATTGCAC | 0.151 ± 0.0498 E-score |
| AATTGGTG | 0.221 ± 0.00776 E-score |
| CCTGACGC | 0.161 ± 0.00552 E-score |
| CACCACGC | 0.2817 ± 0.00156 E-score |
| TAACACTA | 0.384 ± 0.0373 E-score |
| TGTGCACA | 0.21 ± 0.0348 E-score |
| GGGTATTA | 0.161 ± 0.054 E-score |
| CACCGACA | 0.374 ± 0.0291 E-score |
| AACCAGTG | 0.183 ± 0.00569 E-score |
| GTCACACA | 0.215 ± 0.0441 E-score |
| CCGGGGTC | 0.323 ± 0.0298 E-score |
| CCGGGATC | 0.164 ± 0.0362 E-score |
| GCATACAC | 0.406 ± 0.00565 E-score |
| AAGCACAC | 0.276 ± 0.0054 E-score |
| CCCCCAAC | 0.17 ± 0.0237 E-score |
| ACGCAGTG | 0.212 ± 0.0202 E-score |
| CATAACAC | 0.426 ± 0.00624 E-score |
| AGTGTAGA | 0.369 ± 0.0196 E-score |
| GCGTGACA | 0.254 ± 0.0158 E-score |
| GGCGATAC | 0.174 ± 0.0165 E-score |
| GGTGCGTA | 0.161 ± 0.0186 E-score |

| Sequence | binding signal |
| --- | --- |
| GCGGATAC | 0.2681 ± 0.00246 E-score |
| GAAGATAC | 0.16 ± 0.0546 E-score |
| GGGGTCTA | 0.229 ± 0.0526 E-score |
| ACCCGCCA | 0.152 ± 0.0278 E-score |
| ATACACTA | 0.364 ± 0.0337 E-score |
| AAGACGTG | 0.166 ± 0.073 E-score |
| CACTTGAC | 0.258 ± 0.0158 E-score |
| ACGTAGAG | 0.156 ± 0.0478 E-score |
| AGAGTAAC | 0.163 ± 0.0176 E-score |
| AAGTGTAT | 0.317 ± 0.0537 E-score |
| GAACACAC | 0.319 ± 0.0348 E-score |
| GAAGACAC | 0.38 ± 0.00523 E-score |
| GTCCACAC | 0.211 ± 0.0298 E-score |
| ATACCCTA | 0.312 ± 0.0168 E-score |
| CGGGAGTA | 0.26 ± 0.0317 E-score |
| CTGCGACA | 0.195 ± 0.00854 E-score |
| ATCGGTGC | 0.204 ± 0.0156 E-score |
| ACGAGCAC | 0.226 E-score |
| GCGTCCTA | 0.168 ± 0.0119 E-score |
| CGCACACC | 0.395 ± 0.0298 E-score |
| AGAGGTGC | 0.19 ± 0.0288 E-score |
| CTAGACCC | 0.184 ± 0.00755 E-score |

| Sequence | binding signal |
| --- | --- |
| AACCGGTG | 0.299 ± 0.0429 E-score |
| CTAAAACA | 0.211 ± 0.0343 E-score |
| GAGGGTAC | 0.183 ± 0.0122 E-score |
| ATACCGGA | 0.178 ± 0.0104 E-score |
| CAATGGTG | 0.299 E-score |
| AAGTGTGG | 0.169 ± 0.00659 E-score |
| ACGTACAC | 0.436 ± 0.00504 E-score |
| CGTAGGTA | 0.209 ± 0.00643 E-score |
| GGTGCACC | 0.353 ± 0.00627 E-score |
| AGAAGGGG | 0.223 ± 0.00875 E-score |
| CAACACGA | 0.328 ± 0.0204 E-score |
| CACCCTGC | 0.293 ± 0.0291 E-score |
| AGGTGTAT | 0.441 ± 0.0169 E-score |
| CCCGGTAC | 0.22 ± 0.0152 E-score |
| GCACGGTA | 0.165 ± 0.0341 E-score |
| ATACCCAG | 0.274 ± 0.0157 E-score |
| GGGTACTA | 0.224 ± 0.00292 E-score |
| ATTGACCC | 0.167 ± 0.0261 E-score |
| CCGGACAC | 0.427 ± 0.0142 E-score |
| AACACGAC | 0.373 ± 0.0147 E-score |
| CCCCCGAG | 0.188 ± 0.0196 E-score |
| ACCCCCCG | 0.329 ± 0.0392 E-score |

| Sequence | binding signal |
| --- | --- |
| ACCACACT | 0.2703 ± 0.00247 E-score |
| CGACCCCA | 0.233 ± 0.0324 E-score |
| GGTGTTGA | 0.4626 ± 0.00453 E-score |
| ACACACTG | 0.248 ± 0.0191 E-score |
| GTGTAGAA | 0.427 ± 0.0121 E-score |
| AAACACGG | 0.3488 ± 0.00234 E-score |
| ACACCCAA | 0.4542 ± 0.000742 E-score |
| CCCCGCAA | 0.17 ± 0.00535 E-score |
| AAGCTACA | 0.178 ± 0.0271 E-score |
| CGAAAACA | 0.186 ± 0.0616 E-score |
| AGACCCTA | 0.195 ± 0.0142 E-score |
| CCGAACAC | 0.4236 ± 0.00158 E-score |
| ACACTTCC | 0.349 ± 0.026 E-score |
| AACACTTC | 0.326 ± 0.0413 E-score |
| CCAACACG | 0.377 ± 0.0116 E-score |
| CGTGTCAG | 0.441 ± 0.0089 E-score |
| ACCTGGTG | 0.322 ± 0.00697 E-score |
| CAATACCC | 0.218 ± 0.00416 E-score |
| ACACTCAG | 0.387 ± 0.00387 E-score |
| CTGATCCC | 0.232 ± 0.00636 E-score |
| CTTCTACA | 0.161 ± 0.0182 E-score |
| AGGTGTGA | 0.4098 ± 0.00286 E-score |
